From PubChem BioAssay (NCI)
Values joined by “and” are separate entries in the source; they are usually repeats but may differ in a detail not shown here. Equal entries are not always repeated. This is part of a sample that, as a whole, favours compounds with a hit. Of some 79,000 tested, about 15% had one in any assay. The source holds several records for some structures; these can differ, active in one and inactive in another. Active and inactive are the calls of the source. No stated cut-off is given here; in the data, active means growth inhibition above about 70%; inactive means the rest.

Tests used:
[1] = NCI Yeast Anticancer Drug Screen. Data for the rad50 strain (AID 155);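 further: 0% = growth of vehicle-only cultures of the same strain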; conditions: S. cerevisiae rad50 strain growth inhibition; at 50.0 µM; stronger effect = higher value
How it was run: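 DNA repair mutant yeast, compound exposure, growth read-out; inhibition is taken relative to vehicle.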

[2] = NCI Yeast Anticancer Drug Screen. Data for the mec2-1 strain (AID 157); conditions: S. cerevisiae mec2-1 strain, at 50.0 µM, stronger effect = higher value
How it was run: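 Using mec2-1 yeast: add compound, measure growth, express inhibition versus vehicle-treated cultures.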

[3] = NCI Yeast Anticancer Drug Screen. Data for the sgs1 mgt1 strain (AID 161);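 further: 0% = growth of cultures given vehicle only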; conditions: S. cerevisiae sgs1 mgt1 strain, at 50.0 µM, stronger effect = higher value
How it was run: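 This yeast growth screen uses a strain with defined DNA-repair lesions; compound-treated growth is compared with vehicle-treated growth.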

[4] = NCI Yeast Anticancer Drug Screen. Data for the cln2 rad14 strain (AID 165);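 further: 0% = growth equal to vehicle treated cultures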; conditions: S. cerevisiae cln2 rad14 strain, at 50.0 µM, stronger effect = higher value
How it was run: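 Yeast strain cln2 rad14, bearing defects in cell cycle control and DNA repair, serves as the test system; values reflect growth inhibition compared with vehicle.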

[5] = NCI Yeast Anticancer Drug Screen. Data for the bub3 strain (AID 167); conditions: S. cerevisiae bub3 mutant strain, at 50.0 µM, stronger effect = higher value
How it was run: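 In this screen, a yeast mutant lacking normal mitotic checkpoint function is challenged with compound. Relative growth versus vehicle gives the inhibition value.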

[6] = NCI Yeast Anticancer Drug Screen. Data for the mlh1 rad18 strain (AID 175); conditions: S. cerevisiae mlh1 rad18 strain growth inhibition; at 50.0 µM; stronger effect = higher value
How it was run: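 Steps: expose repair-defective yeast to compound; measure growth; express inhibition against vehicle-treated controls.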

| Structure (SMILES) | growth inhibition [1] | growth inhibition [2] | growth inhibition [3] | growth inhibition [4] | growth inhibition [5] | growth inhibition [6] |
| --- | --- | --- | --- | --- | --- | --- |
| O=[N+]([O-])c1cc(S(=O)(=O)O)ccc1Cl | -9.65% (inactive) and 14.6% (inactive) | 3.25% (inactive) and -1.15% (inactive) | -9.3% (inactive) and -7.65% (inactive) | 9.2% (inactive) and 12.7% (inactive) | 0.1% (inactive) and 6.25% (inactive) | 15.2% (inactive) and 14.8% (inactive) |
| COC(=O)/C=C\C(=O)O | -4.95% (inactive) and 5.05% (inactive) | -4.85% (inactive) and -16.4% (inactive) | -1.75% (inactive) and -2.6% (inactive) | -15.7% (inactive) and -17.2% (inactive) | 3.35% (inactive) and -23.7% (inactive) | 14.2% (inactive) and 8.65% (inactive) |
| CC1CC(C)(C)C2=NCCN21 (configuration not stated) | 2.25% (inactive) and -8.15% (inactive) | -23.6% (inactive) and -28.6% (inactive) | -4.8% (inactive) and 8.8% (inactive) | -3.2% (inactive) and 18.6% (inactive) | -7.3% (inactive) and 14.2% (inactive) | -0.7% (inactive) and -3.25% (inactive) |
| Cc1ccc(S(=O)(=O)N(C)c2ccccc2)cc1 | -18.6% (inactive) and -3.7% (inactive) | -50.7% (inactive) and -1.25% (inactive) | -0.55% (inactive) and 10.2% (inactive) | 1.2% (inactive) and -25.4% (inactive) | 11.8% (inactive) and 16.3% (inactive) | -10% (inactive) and 9.95% (inactive) |
| COc1cc(N)ccc1NC(C)=O | -5.25% (inactive) and 0.6% (inactive) | -13.6% (inactive) and -12.7% (inactive) | 4.45% (inactive) and -35.6% (inactive) | 18.4% (inactive) and -41% (inactive) | -0.9% (inactive) and -2.55% (inactive) | 18.8% (inactive) and -21.4% (inactive) |
| Cc1ccc(S(=O)(=O)NN)cc1 | -8.7% (inactive) and 9.3% (inactive) | 2.3% (inactive) and -9.9% (inactive) | -3.6% (inactive) and 5.7% (inactive) | 2.5% (inactive) and 6.7% (inactive) | -30.2% (inactive) and 16.4% (inactive) | -20% (inactive) and 5.9% (inactive) |
| CC(=O)NC1CCC(C(F)(F)F)CC1 (configuration not stated) | 9.9% (inactive) and 2.15% (inactive) | 5.75% (inactive) and -5.7% (inactive) | -9.5% (inactive) and -4.95% (inactive) | -6.2% (inactive) and -21.2% (inactive) | -1.75% (inactive) and -2.55% (inactive) | 12.8% (inactive) and 8.05% (inactive) |
| Cc1ccc2ccccc2[n+]1C | 31.9% (inactive) and -24.6% (inactive) | -7.45% (inactive) and -34.3% (inactive) | -1.25% (inactive) and -16.4% (inactive) | -36.9% (inactive) and 1.2% (inactive) | -1.5% (inactive) and -26.8% (inactive) | -5.4% (inactive) and -20.4% (inactive) |
| CN(C)COC(=S)S | -7.65% (inactive) and 4.05% (inactive) | -14.4% (inactive) and 3.65% (inactive) | -3.8% (inactive) and -1.7% (inactive) | -30.9% (inactive) and 3.55% (inactive) | 1.75% (inactive) and -5.5% (inactive) | -3.9% (inactive) and 2.1% (inactive) |
| [Cl][Pr]([Cl])[Cl] | 21.9% (inactive) and 19.1% (inactive) | -7.65% (inactive) and 5.55% (inactive) | -3.4% (inactive) and 33.6% (inactive) | 1.6% (inactive) and 19.1% (inactive) | 7.65% (inactive) and 22.9% (inactive) | 1.4% (inactive) and 42.2% (inactive) |
| CC(C)(CO)C(O)C(=O)NCCS(=O)(=O)O (configuration not stated) | -6.8% (inactive) and -16.3% (inactive) | -4.35% (inactive) and -1.8% (inactive) | 15.2% (inactive) and 3.4% (inactive) | -14% (inactive) and -11.9% (inactive) | 9.05% (inactive) and 21.9% (inactive) | -3.1% (inactive) and -27.3% (inactive) |
| O=CC(O)C(O)C(OC1OC(CO)C(O)C(O)C1O)C(O)CO (configuration not stated) (tested in a mixture with another compound) | 89.5% (active) and 38% (inactive) | 96.5% (active) and 36.4% (inactive) | 94.3% (active) and 55.4% (inactive) | 93.8% (active) and 78.4% (active) | 98.2% (active) and 80.7% (active) | 95.3% (active) and 49.9% (inactive) |
| COc1ccc(C(O)C(NCCO)c2ccc(OC)cc2)cc1 (configuration not stated) | 8.85% (inactive) and -3.55% (inactive) | 12.8% (inactive) and -7.35% (inactive) | 42.7% (inactive) and -3.7% (inactive) | -37.6% (inactive) and -16.8% (inactive) | -2.25% (inactive) and 0.05% (inactive) | 15.7% (inactive) and -28.1% (inactive) |
| C/C(=N\NS(C)(=O)=O)C(C)(C)C | -5.05% (inactive) and 16.1% (inactive) | -0.2% (inactive) and 11.1% (inactive) | 2.35% (inactive) and 21.3% (inactive) | -5.35% (inactive) and 6.5% (inactive) | -35.5% (inactive) and -20.8% (inactive) | -13% (inactive) and 17.8% (inactive) |
| CCOC(=O)C(N)CCSC (configuration not stated) | -22.8% (inactive) and -14.2% (inactive) | -14.3% (inactive) and -7.65% (inactive) | -13.8% (inactive) and -1% (inactive) | -39.4% (inactive) and -16.6% (inactive) | -13.3% (inactive) and -8.95% (inactive) | -5.05% (inactive) and -17.5% (inactive) |
| CC(C)(C)OC(=O)N1CCCC1C(=O)O (configuration not stated) | -2% (inactive) and 4.9% (inactive) | -22.3% (inactive) and 2.55% (inactive) | 3.05% (inactive) and 3.8% (inactive) | 6.05% (inactive) and -24.8% (inactive) | 11.6% (inactive) and -5.25% (inactive) | 2.45% (inactive) and 4.55% (inactive) |
| O=[N+]([O-])c1ccc(NCS(=O)(=O)O)cc1 | 6.95% (inactive) and -2% (inactive) | -14.3% (inactive) and -7.9% (inactive) | -9.35% (inactive) and 5.9% (inactive) | -12.2% (inactive) and -15.8% (inactive) | 8.55% (inactive) and -3.05% (inactive) | 5.7% (inactive) and 17.8% (inactive) |
